Source: PubChem BioAssay
In the library only some 2.4% were active in any assay of this set; here they are far more common.
D2 ag-1: Beta-Arrestin HTS for Positive Allosteric Modulators of the Human D2 Dopamine Receptor: Agonists; D(2) dopamine receptor (Homo sapiens), P14416; DiscoveRx PathHunter D2 beta-arrestin, luminescence, 90 min; 100% = 57 uM dopamine signal; activation, % (no concentration beside the values); hit rate 0.084% among 360,000; AID 624465, 2012; in the data active means activation above about 40%; inconclusive means between about 15% and that limit
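Agonist mode: compounds alone added to overnight-plated D2 PathHunter cells for 90 min at 37 C, with 57 uM final dopamine (EC100) defining full response. Beta-arrestin recruitment detected by chemiluminescent reagent, read after 1 h at ambient temperature.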
D2 PAM-1: Beta-Arrestin HTS for Positive Allosteric Modulators of the Human D2 Dopamine Receptor: Potentiators; DiscoveRx D2 beta-arrestin cells, luminescence, 90 min; 100% = 57 uM dopamine signal; potentiation, % (concentration not given with the values); hit rate 0.23% among 360,000; AID 624464, 2012; in the data active means potentiation above about 50%; inconclusive means mostly about 30% to 49%
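PathHunter D2 cells, attached overnight at 37 deg C, received compound in DMSO plus dopamine at EC20 (50 nM final) for 90 min at 37 deg C. Beta-arrestin recruitment was read as luminescence after 1 h with detection reagent at ambient temperature.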
D2 PAM-2: HTS Assay for Positive Allosteric Modulators of the Human D2 Dopamine Receptor: Primary Screen for Potentiators; HEK293 T-REx D2, calcium flux, EC20 dopamine potentiation; D(2) dopamine receptor (Homo sapiens), P14416; hit rate 0.34% among 340,000; potentiation, % at 10 µM;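 active means potentiation over 3 SD above the plate norm, cut at about 30% in these data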; further: 0% is about no effect
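Using a no-wash calcium dye in inducible, force-coupled HEK293 Trex cells expressing D2, we tracked fluorescence each second for 180 s after compound, then for 180 s after EC20 dopamine to detect augmented signalling.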
D2 ag-2: HTS Assay for Allosteric Agonists of the Human D2 Dopamine Receptor: Primary Screen for Agonists. HEK293 T-REx D2 cells, calcium flux agonist mode. activation, % at 2 µM. AID 485358, 2010. hit rate 0.53% among 340,000;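 active means activation over 3 SD above normal in the single-dose calcium agonist read, cut at about 30% in these data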; further: 0% is about no effect
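Calcium-flux readout, 1 cycle/sec over 180 s following compound pin transfer, in inducible HEK293 Trex D2 cells (force-coupled); dopamine controls included. Positive calcium responses during this window marked compounds as potential agonists.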
D2 antagonist: HTS Assay for Allosteric Antagonists of the Human D2 Dopamine Receptor: Primary Screen for Antagonists. hit rate 2% among 340,000. AID 485344, 2010. inhibition, % at 10 µM. HEK293 TREx D2 cells, calcium flux, dopamine EC80. D(2) dopamine receptor (Homo sapiens), P14416; in the data active means inhibition above about 30%; inactive means below that, where a call was filed; further: 0% is about no effect
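Read-out: kinetic calcium fluorescence (1 cycle/s) in inducible HEK293 T-REx D2 cells after an EC80 dopamine addition that followed 180 s compound preincubation. Loss of the dopamine response indicates antagonism.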
D3 ag: qHTS of D3 Dopamine Receptor Agonist: D3 Dopamine Receptor B-arrestin Agonist Confirmatory Assay; shares compounds with D2 ag-2; DiscoveRx D3 beta-arrestin cells, luminescence, 90 min; Potency, µM (top dose mostly 76.9 µM), for inactives: at the highest dose activation, hits mostly activators; hit rate 4% among 2,300;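 further: potency means the concentration at half of the fitted maximal effect; 100% = dopamine control response; nearly all actives have a fitted effect of over 70% in size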
Target sequence (P35462 whole entry, looked up): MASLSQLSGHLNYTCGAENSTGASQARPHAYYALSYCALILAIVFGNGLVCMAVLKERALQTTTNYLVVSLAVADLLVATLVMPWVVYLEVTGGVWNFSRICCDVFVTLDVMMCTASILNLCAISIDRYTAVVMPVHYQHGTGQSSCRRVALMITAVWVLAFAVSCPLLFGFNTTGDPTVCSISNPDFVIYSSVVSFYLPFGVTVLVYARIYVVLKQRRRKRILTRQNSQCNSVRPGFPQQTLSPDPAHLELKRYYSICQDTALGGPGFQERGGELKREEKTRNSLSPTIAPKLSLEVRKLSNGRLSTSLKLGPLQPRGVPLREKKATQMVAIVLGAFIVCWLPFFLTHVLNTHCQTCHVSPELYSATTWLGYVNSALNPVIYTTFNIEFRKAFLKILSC
D2 ag-3: qHTS of D3 Dopamine Receptor Agonist: D2 Dopamine Receptor B-arrestin Agonist Counterscreen | shares compounds with D2 ag-2 | Potency, µM (titrated, usually from 76.9 µM), for inactives: at the highest dose activation, hits mostly activators | AID 720507, 2013 | hit rate 5.9% among 2,300 | DiscoveRx PathHunter D2 beta-arrestin, luminescence, 90 min; response scale: percent relative to full dopamine signal; further: potency means the concentration at half of the fitted maximal effect; % of control where 0% means no effect; nearly all actives have a fitted effect of over 70% in size
The depositor's hits bear a star; ? = inconclusive; / = no result given. Unless noted, the call rests on the fitted dose curve; in most records, active means well fitted activation curve with a large enough effect; inconclusive means small, poorly fitted or top-dose-only effect; inactive means flat fitted curve, though single readings scatter.

SMILES	D2 ag-1	D2 PAM-1	D2 PAM-2	D2 ag-2	D2 antagonist	D3 ag	D2 ag-3
O=[N+]([O-])c1cc(-c2nc(-c3ccncc3)no2)ccc1Cl	1.8	-0.9	4.3	0.7	18.4	/	/
Cc1cc(NC(=O)COc2coc(CN3CCN(c4ccccc4F)CC3)cc2=O)no1	12.2	7.3	-20.7	62.0*	15.0	15.4%	?
CC(C)N(C(=O)Nc1ccc2nsnc2c1)C(C)C	5.8	5.0	-1.2	52.8*	-1.5	?	19.1%
CC(=O)N1CCCc2cc(S(=O)(=O)N3CCN(c4ccc(F)cc4)CC3)ccc21	/	/	-8.5	0.9	/	/	/
c1ccc(CCCN2CCN(c3ccccc3)CC2)cc1	12.1	-5.5	-24.7	13.1	78.9*	4.7%	13.5%
CC(C)n1c(C(F)(F)F)nc2cc(C(=O)N3CCCCC3)ccc21	-5.0	-7.4	2.7	1.3	-0.6	/	/
COc1ccc(C(CNC(=O)COc2ccc(C)cc2)N2CCCCC2)cc1 (configuration not stated)	/	/	-26.0	-1.3	/	/	/
Cc1c(NC(=O)C(F)(F)F)ccc2nc3c(=O)n(C)c(=O)n(C)c3nc12	/	/	0.6	1.5	/	/	/
Cc1ccc(C)c(S(=O)(=O)N(C)c2ccc(OC(=O)C3CCN(C(=O)Nc4ccccc4)CC3)cc2)c1	0.5	0.9	/	/	/	/	/
CCCc1nc2ccc(NC(C)=O)cc2c(=O)n1Cc1ccccc1Cl	-2.3	-1.6	0.8	0.0	-0.8	-6.9%	0.0%
CCOC(=O)C1(Cc2cccc(OC)c2)CCN(Cc2cccc3c2OCO3)CC1	-2.7	-12.2	-13.5	1.8	0.7	/	/
OC(COc1ccc(Br)cc1)CN1CCN(c2ccccc2)CC1 (configuration not stated)	-2.7	-14.4	-17.6	61.4*	81.2*	?	?
CC(CCN1CCOCC1)c1ccccc1 (configuration not stated)	-1.5	-1.9	0.9	-0.5	0.7	/	/
C[C@H](O)[C@@H]1CN2CCc3c([nH]c4ccc(-c5ccc6c(c5)OCO6)cc34)[C@@H]2C[C@@H]1N(C)C(=O)Nc1cc(Cl)cc(Cl)c1	-3.4	-2.5	/	/	/	/	/
Cc1cc(=O)oc2c(C)c(OCC(=O)N3CCN(c4ccc(F)cc4)CC3)ccc12	4.2	1.9	-6.1	-0.3	-5.5	/	/
Cc1ccccc1Cn1c(NC2CCCC2)nc2c1c(=O)[nH]c(=O)n2C	-3.2	-3.4	-4.6	-1.9	-1.4	/	/
COc1cc2[nH]c(=S)nc(NCC3CCCO3)c2cc1OC (configuration not stated)	-1.2	-7.5	4.1	-0.1	32.5*	1.4%	-6.0%
COc1ccc(CC(C)N2CCN(Cc3ccccc3)CC2)c(OC)c1 (configuration not stated)	5.4	-11.0	-21.0	59.4*	83.0*	-5.0%	9.7%
CCc1cc2c(C)cc(=O)oc2cc1Oc1ncccc1[N+](=O)[O-]	/	/	5.6	-5.3	-10.5	/	/
Cc1cc(C)cc(NC(=O)c2cc(C)nn2C)c1	-5.3	-5.6	-13.6	33.8*	2.2	3.3%	-0.8%
O=Cc1c(N2CCCCCC2)nc2ccccn2c1=O	4.1	-3.2	-15.9	56.2*	-6.7	-0.6%	0.7%
COc1cc(NC(=O)CSc2ccc(-c3sc(C)nc3C)nn2)cc(OC)c1	/	/	1.4	/	/	/	/
Cc1ccc(COc2ccc3oc(-c4ccccc4)c(C(=O)O)c3c2)cc1	/	/	-9.3	0.0	/	/	/
